Measured values published in PubChem BioAssay (NCI).
This is part of a sample that, as a whole, favours compounds with a hit. Of some 83,000 tested, about 20% had one in any assay.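 Cells were grown in 96-well plates and exposed to the test compound at a single concentration for 48 hours; results are reported as percent growth, with values below 10 considered active.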 Values without a mark were called inactive. Activity calls are given as the source filed them.

Experiments:
Test in all cases: NCI-60 one-dose screen, 48 h (100 = growth as untreated, 0 = no growth, -100 = all killed)
HCT-15 colon = details: 10 µM unless noted
HT29 colon = details: 10 µM unless noted
SNB-75 CNS = details: 10 µM unless noted
SNB-19 CNS = details: 10 µM unless noted
U251 CNS = details: 10 µM unless noted
SK-MEL-5 melanoma = details: 10 µM unless noted
UACC-62 melanoma = details: 10 µM unless noted
LOX IMVI melanoma = details: 10 µM
SK-MEL-28 melanoma = details: 10 µM unless noted
SK-MEL-2 melanoma = details: 10 µM unless noted
EKVX NSCLC = details: 10 µM unless noted
SN12C renal = details: 10 µM unless noted
UO-31 renal = details: 10 µM unless noted
TK-10 renal = details: 10 µM unless noted
ACHN renal = details: 10 µM unless noted
MOLT-4 leukemia = details: 10 µM unless noted
PC-3 prostate = details: 10 µM unless noted
CAKI-1 renal = details: 10 µM unless noted
A498 renal = details: 10 µM unless noted
CCRF-CEM leukemia = details: 10 µM unless noted

Row | SMILES | growth (HCT-15 colon) | growth (HT29 colon) | growth (SNB-75 CNS) | growth (SNB-19 CNS) | growth (U251 CNS) | growth (SK-MEL-5 melanoma) [%] | growth (UACC-62 melanoma) | growth (LOX IMVI melanoma) [%] | growth (SK-MEL-28 melanoma) | growth (SK-MEL-2 melanoma) | growth (EKVX NSCLC) | growth (SN12C renal) | growth (UO-31 renal) | growth (TK-10 renal) | growth (ACHN renal) | growth (MOLT-4 leukemia) | growth (PC-3 prostate) | growth (CAKI-1 renal) | growth (A498 renal) | growth (CCRF-CEM leukemia)
1 | Nc1ccccc1SC1CC(=O)N(c2ccc(Cl)c(Cl)c2)C1=O (configuration not stated) | 118% | 96.2% | 79.9% | 96.6% | 103% | 104 | 87.6% | 98.5 | 108% | 12.9% | 86.4% | 115% | 72.6% | 137% | 108% | 109% |  |  |  | 
2 | Cc1ccc(S(=O)(=O)Oc2ccc3sc4c(CO)ccc(NCCN(C)C)c4c(=O)c3c2)cc1 | -93.8% [100 µM] (active) | -84.3% [100 µM] (active) | -92.1% [100 µM] (active) | -83.7% [100 µM] (active) | -74.7% [100 µM] (active) |  | -95.5% [100 µM] (active) |  | -85.1% [100 µM] (active) | -86.6% [100 µM] (active) | -66.7% [100 µM] (active) | -94.1% [100 µM] (active) | -95.6% [100 µM] (active) | -91.1% [100 µM] (active) | -92.7% [100 µM] (active) | -34.6% [100 µM] (active) | -86.8% [100 µM] (active) | -91% [100 µM] (active) | -71.6% [100 µM] (active) | -27.9% [100 µM] (active)
3 | C=CC1=NC(C)(C)CC(C)O1 (configuration not stated) | 98.9% | 106% | 72% | 99.5% |  | 105 | 100% | 98.4 | 96.6% | 112% |  | 99.2% | 111% | 106% | 101% | 98.5% | 102% | 114% | 98.3% | 95.7%
4 | CCCc1cccc(CCC)c1NC(=O)Nc1cc(Cl)cc(Cl)c1 | 113% | 107% | 108% | 99.5% | 101% |  | 90% |  | 103% | 106% | 109% | 91% | 69.7% | 106% | 101% | 101% | 101% | 83.5% | 95.9% | 91.6%
5 | O=Cc1ccc(F)cc1 | 93.4% | 103% | 90.3% | 103% | 101% |  | 102% | 101 | 102% | 129% |  | 98% | 82% | 113% | 95.6% |  | 101% | 88.4% | 103% | 
6 | CCOC(=O)c1cc(C)[nH]c(=O)c1C#N | 101% | 105% | 85.7% | 106% | 102% |  | 104% | 97.7 | 112% | 104% | 86.8% | 102% |  | 101% | 101% | 72.1% | 80.7% | 56.9% | 108% | 81.9%
7 | C=CCC(OC(C)=O)c1ccc(OC)c(OC)c1 (configuration not stated) | 104% | 107% | 98.8% | 109% | 101% |  | 107% | 107 | 132% |  | 107% | 102% | 90.4% | 102% | 99% | -29% (active) | 92.5% | 92.3% | 110% | 100%
8 | COC1CC(OC(=O)c2ccc([N+](=O)[O-])cc2)C(COC(=O)c2ccc([N+](=O)[O-])cc2)O1 (configuration not stated) | 100% | 121% | 87.3% | 101% | 97.2% |  | 98.1% | 103 | 101% | 127% |  | 98.9% | 95.6% | 124% | 112% | 103% | 89.8% | 94% | 83.5% | 98.1%
9 | CCOC(=O)c1ccc(Nc2sc(C(=O)c3ccc(Br)cc3)c(N)c2C#N)cc1 | 27% | 2.05% (active) | -18.6% (active) | 62.5% |  |  | 36.7% | 38.8 | 36.3% | 21.7% |  | 43.9% | 25.6% | 42.4% | 44% | 33.5% | 17.5% | 10.7% |  | 12.8%
10 | O=S(=O)(c1ccc(NC(=S)NCc2cccnc2)cc1)N1CCCCC1 | 57.2% | 55.2% | 78.4% | 60.6% |  | 74.2 | 93.7% | 56.5 | 92.6% | 41.6% |  | 36.1% | 70.7% | 112% | 86.9% | 47.3% | 25.3% | 29.1% | 97.3% | 29%
11 | C=CCC(O)C=C (configuration not stated) | 101% | 110% | 99.3% | 101% | 102% |  | 104% | 97.3 | 105% | 106% |  | 101% | 83.1% | 96.2% | 100% | 91.4% | 101% | 97.4% | 88.7% | 94.1%
12 | CC(=O)c1cc(O)ccc1O | 107% | 104% | 103% | 97.9% | 104% |  | 96.6% | 98.9 | 109% |  | 112% | 97.4% |  | 93.6% | 110% | 92.8% | 98.3% |  | 90.6% | 73.7%
13 | C(=C\c1ccncc1)/c1ccncc1 | 96.3% | 99% | 89.6% | 94.5% | 97.1% | 101 | 90.1% | 94.2 | 104% | 88.2% | 105% | 101% | 84.7% | 102% | 98.9% |  |  | 129% | 120% | 101%
14 | COc1cc2c(c(OC)c1OC)-c1ccc(SC)c(=O)cc1[C@@H](NC1OC(CO)C(O)C(O)C1O)CC2 (some centres not stated) | 14.8% | 0.658% (active) | 24.9% | 71.5% |  |  | 43.3% |  | 61.1% | 4.69% (active) |  | 33.6% | 34.4% | 42.1% | 27.2% | 1.36% (active) | 15.7% | 18.7% | -14.3% (active) | 4.92% (active)
